The source of these data is PubChem BioAssay.

The nature of assay [1]: rapamycin-like changes in RPL19A-GFP expression – cell-based, S. cerevisiae, multiplex flow cytometry, primary screen (AID 1862; in the data active means percent of DMSO control GFP below about 86%;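 further: lower values mimic rapamycin by blocking the RPL19A rise seen in DMSO cells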). The settings on record: S. cerevisiae RPL19A-GFP strain, flow cytometry fluorescence, 3 h; at 10 µM; stronger effect = lower value. (In general: A flow cytometer gives signals particle by particle.)
A short description of assay [2]: TOR pathway GLN3 branch reporter MEP2-GFP changes – S. cerevisiae, multiplex flow cytometry, primary screen (AID 1867;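 active means GFP response, as percent of the DMSO control, above the screen-wide mean plus 3 SD, about 139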;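 further: median GFP channel fluorescence of barcode-gated MEP2-GFP cells measured by flow cytometry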). The settings on record: S. cerevisiae MEP2-GFP strain, 3 h, at 10 µM, stronger effect = higher value, 100% means same as DMSO wells.
Assay [3] is described as follows: TOR pathway RTG branch CIT2 reporter changes – S. cerevisiae, GFP fusion, multiplex flow cytometry, primary screen (AID 1870;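 active means percent response above a set limit, the screen-wide mean plus 3 SD, cut at about 130% in these data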;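 further: barcoded CIT2-GFP strain pooled with four other GFP strains with rapamycin as positive control; median GFP fluorescence per well over plate mean of DMSO wells so 100% = DMSO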). The settings on record: S. cerevisiae CIT2-GFP expression, 3 h, at 10 µM, stronger effect = higher value.
Assay [4] is described as follows: TOR pathway LAP4-GFP level changes – S. cerevisiae, multiplex flow cytometry, primary screen (AID 1873;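 active means GFP signal, as percent of the solvent control, above the screen mean plus 3 SD, about 149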). The settings on record: S. cerevisiae LAP4-GFP expression, 3 h, at 10 µM, stronger effect = higher value.
Assay [5] is described as follows: yeast AGP1-GFP level changes, GLN3 branch – cell-based, multiplex flow cytometry, S. cerevisiae, primary screen (AID 1887;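 active means GFP signal above the screen-wide mean plus 3 SD, that is over about 124.5% of the solvent control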;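 further: AGP1-GFP fusion strain of S. cerevisiae within a five-strain barcoded multiplex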). The settings on record: 3 h, at 10 µM, stronger effect = higher value.
Assay [6] can be described thus: reduced mouse 2C T cell binding to pMHC/ICAM-1 vesicles – MLPCN validation set, flow cytometry, LFA-1/ICAM-1 modulator project, pilot screen (AID 2523;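 active means response below a set limit, under 55% cells CD8-positive and vesicle-bound, and CD8 cells' 90th-percentile brightness under 279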;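 on vesicle binding response: mean PE anti-B7-1 fluorescence of CD8+ cells relative to row control; 100% = QL9-loaded vesicles with DMSO vehicle in the same plate row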). The settings on record: 2C mouse CD8+ T cells, at 7 µM, stronger effect = lower value; double positive events: measured here: CD8+/vesicle+ event percentage.
Assay [7] has as its target Integrin beta-1 (Homo sapiens) + Integrin alpha-4 (Homo sapiens) (UniProt P13612+P05556). In words: alpha4beta1 integrin LIBS antibody binding reduction – U937 cells, HUTS-21 mAb, flow cytometry, validation set, VLA-4 allosteric modulator project, pilot screen (AID 2674;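 active means inhibition above 50%, about 3 SD of the validation set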;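 further: antibody binding induced by the VLA-4 ligand LDV present at three times its Kd; 0% = LDV ligand with antibody and no compound and 100% = antibody without LDV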). The settings on record: HUTS-21 LIBS mAb binding, at 6.7 µM, stronger effect = higher value, binding induced by LDV ligand.

Assay [8] is described as follows: calorie-restriction mimetic ROS inhibitors, yeast – validation compound set, pilot screen (AID 2706;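 active means superoxide response below 65% of plate, a cut near 3 SD across the whole screen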;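 further: yeast exposed to compound for one week at 30 degrees C before staining; 100% = mean of all compound wells on the same plate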). The settings on record: S. cerevisiae aging, superoxide DHE fluorescence; at 10 µM; stronger effect = lower value.
For assay [9], the target named is Beta-adrenergic receptor kinase 1 (Homo sapiens) (UniProt P25098). Kind of assay: GRK2 binders displacing RNA aptamer, biochemical, validation, human GRK2, bead flow cytometry (AID 488806;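 active means aptamer binding inhibition above 30%, about 3 SD of noise from non-fluorescent compounds; inactive means inhibition at or below 30%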). The settings on record: bead-bound GRK2, FAM-aptamer displacement, at 10 µM, stronger effect = higher value.
For assay [10], the target named is Beta-2 adrenergic receptor (Homo sapiens) (UniProt P07550). In words: agonist-induced loss of surface beta2AR – cell-based, FAP fluorogen, flow cytometry, validation set, pilot screen (AID 504459;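 active means percent response above 42, roughly 3 SD of non-fluorescent test compounds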;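 further: agonist-driven loss of surface beta2AR via internalization measured by FAP dye flow cytometry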). The settings on record: Am2.2-beta2AR cells, at 10 µM, stronger effect = higher value.
Assay [11] addresses AP-2 complex subunit beta (Homo sapiens) (UniProt P63010). Kind of assay: beta-arrestin/AP2 interaction blockers – biochemical, validation set, GST-AP2 beads, flow cytometry, pilot screen (AID 504541;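 active means inhibition above 54%, about 3 SD of non-fluorescent compounds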;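 further: AP2 carries R879A mutation and is captured from E. coli lysate; bead-bound FITC arrestin peptide fluorescence measuring arrestin peptide binding to AP2; 0% = DMSO wells and 100% = excess unlabeled arrestin peptide control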). The settings on record: FITC arrestin peptide, at 10 µM, stronger effect = higher value, AP2 beta2 appendage fragment, R879A mutant.
The nature of assay [12]: cytosolic pH regulators acting via V-ATPase – S. cerevisiae, pHLuorin, HTS validation (AID 504600; in the data active means response above about 15%;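 further: plate controls were DMSO for no effect and reference compound for full effect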). The settings on record: V-ATPase proton transport, at 10 µM, stronger effect = higher value.
Assay [13] has as its system anti-desmoglein-3 scFv antibody binding to human DSG3. Kind of assay: blockers of pathogenic pemphigus antibody–desmoglein-3 binding – biochemical, validation compound set, bead-based, flow cytometry, pilot screen (AID 588368;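 active means binding below the plate cutoff, the plate median minus 3 SD, with a reading above zero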;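 further: signal is the median channel fluorescence of bead-bound GFP antibody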). The settings on record: Protein G beads, DSG3-Fc, scFv-GFP binding, at 10 µM, stronger effect = lower value.
A short description of assay [14]: Nile Red efflux blockade in pump-expressing yeast – validation compound set, multiplex, phenotypic, pilot screen (AID 588506;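 active means efflux inhibition above 0.42, the validation set average plus 4 SD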;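 further: Nile Red retained in cells so higher fluorescence means more efflux inhibition; 0 = negative control wells and 1 = enniatin B 25 µM full block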). The settings on record: S. cerevisiae pump-expressing triplex, Nile Red efflux flow cytometry; at 10 µM; stronger effect = higher value; the pumps come from Candida albicans.
Assay [15] deals with ATP-binding cassette sub-family B member 6 (Homo sapiens) (UniProt Q9NP58). In words: blockers of ABCB6-driven porphyrin uptake – K562-ABCB6 cells, flow cytometry, validation set, pilot screen (AID 588550).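 Further: 0% = DMSO wells and 100% = benzethonium chloride 70 µM positive control.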 The settings on record: K562-ABCB6 porphyrin accumulation, 1 h, at 10 µM, stronger effect = higher value.
Assay [16] in a line: AML differentiation inducers, ER-HoxA9 marrow cells – cell-based, GFP/MAC1 double positive, flow cytometry, validation set, primary screen (AID 588685;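 active means differentiation response of at least 50%, scaled between solvent and reference control, from cells with both markers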;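 further: compound exposure lasts four days before antibody staining and flow analysis; 0% = DMSO wells and 100% = 5 µM fulvestrant positive control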). The settings on record: stronger effect = higher value, normalized: vehicle 0, fulvestrant 100.

Records with an inconclusive call do not appear. Active and inactive are the calls of the source.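 How the source made its calls, unless noted: active means inhibition above the screen-wide mean plus 3 SD, about 51%; inactive means the rest.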

As usually defined, the inhibition is the change of the read-out against control, counted positive when it falls.

ATP-binding cassette sub-family B member 6 (Homo sapiens), sequence (Q9NP58 whole entry, looked up): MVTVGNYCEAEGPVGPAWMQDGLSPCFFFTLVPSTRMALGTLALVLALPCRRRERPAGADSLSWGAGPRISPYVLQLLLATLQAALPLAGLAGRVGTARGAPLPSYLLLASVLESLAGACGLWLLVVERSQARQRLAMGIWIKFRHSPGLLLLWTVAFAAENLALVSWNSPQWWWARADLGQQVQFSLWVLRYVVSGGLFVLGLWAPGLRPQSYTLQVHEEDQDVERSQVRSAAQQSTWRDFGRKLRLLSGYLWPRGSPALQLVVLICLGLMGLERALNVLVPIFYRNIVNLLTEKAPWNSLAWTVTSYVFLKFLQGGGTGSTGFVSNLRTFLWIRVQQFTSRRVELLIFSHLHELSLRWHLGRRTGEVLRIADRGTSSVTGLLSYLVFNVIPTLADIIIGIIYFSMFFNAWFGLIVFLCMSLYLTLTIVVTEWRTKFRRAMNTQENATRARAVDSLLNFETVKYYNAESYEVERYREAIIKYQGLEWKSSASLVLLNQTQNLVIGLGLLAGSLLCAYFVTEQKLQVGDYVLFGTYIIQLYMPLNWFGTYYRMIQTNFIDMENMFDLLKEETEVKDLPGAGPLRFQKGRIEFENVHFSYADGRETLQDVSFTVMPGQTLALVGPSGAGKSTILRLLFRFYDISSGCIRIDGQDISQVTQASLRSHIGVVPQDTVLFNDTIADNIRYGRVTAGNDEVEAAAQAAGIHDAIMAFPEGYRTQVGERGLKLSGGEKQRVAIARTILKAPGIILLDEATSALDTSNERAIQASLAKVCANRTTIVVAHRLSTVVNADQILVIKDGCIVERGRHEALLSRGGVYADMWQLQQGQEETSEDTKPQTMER
Beta-adrenergic receptor kinase 1 (Homo sapiens), sequence (P25098 whole entry, looked up): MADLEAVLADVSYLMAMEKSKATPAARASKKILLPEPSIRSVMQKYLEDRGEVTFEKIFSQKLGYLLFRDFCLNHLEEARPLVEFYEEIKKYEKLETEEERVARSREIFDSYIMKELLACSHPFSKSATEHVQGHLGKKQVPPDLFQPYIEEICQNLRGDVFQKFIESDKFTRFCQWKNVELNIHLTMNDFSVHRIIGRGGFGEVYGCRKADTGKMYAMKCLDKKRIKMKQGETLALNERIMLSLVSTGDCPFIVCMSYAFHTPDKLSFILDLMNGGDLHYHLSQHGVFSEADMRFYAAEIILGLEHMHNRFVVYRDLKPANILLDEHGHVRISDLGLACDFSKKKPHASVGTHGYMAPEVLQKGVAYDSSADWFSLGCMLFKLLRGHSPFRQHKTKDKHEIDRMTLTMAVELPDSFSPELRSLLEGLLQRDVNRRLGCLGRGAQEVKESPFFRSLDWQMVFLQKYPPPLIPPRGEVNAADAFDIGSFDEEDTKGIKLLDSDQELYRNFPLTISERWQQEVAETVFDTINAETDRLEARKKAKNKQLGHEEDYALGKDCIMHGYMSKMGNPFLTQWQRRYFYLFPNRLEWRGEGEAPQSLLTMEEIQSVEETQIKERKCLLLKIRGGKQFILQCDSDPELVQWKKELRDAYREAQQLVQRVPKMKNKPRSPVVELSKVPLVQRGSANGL
Beta-2 adrenergic receptor (Homo sapiens), sequence (P07550 whole entry, looked up): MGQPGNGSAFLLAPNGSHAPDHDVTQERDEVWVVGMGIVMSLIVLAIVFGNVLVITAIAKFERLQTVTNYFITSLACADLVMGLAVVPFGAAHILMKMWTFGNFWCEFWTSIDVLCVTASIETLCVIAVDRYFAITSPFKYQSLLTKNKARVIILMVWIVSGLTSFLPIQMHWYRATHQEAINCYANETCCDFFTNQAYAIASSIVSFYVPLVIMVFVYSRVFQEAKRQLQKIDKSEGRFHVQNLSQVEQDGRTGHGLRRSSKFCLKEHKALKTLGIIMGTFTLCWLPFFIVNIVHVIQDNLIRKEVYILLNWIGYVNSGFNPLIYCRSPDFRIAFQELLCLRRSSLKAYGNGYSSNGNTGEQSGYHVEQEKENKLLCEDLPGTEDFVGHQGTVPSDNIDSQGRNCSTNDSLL
AP-2 complex subunit beta (Homo sapiens), sequence (P63010 whole entry, looked up, the tested form may be a part, one chain of several): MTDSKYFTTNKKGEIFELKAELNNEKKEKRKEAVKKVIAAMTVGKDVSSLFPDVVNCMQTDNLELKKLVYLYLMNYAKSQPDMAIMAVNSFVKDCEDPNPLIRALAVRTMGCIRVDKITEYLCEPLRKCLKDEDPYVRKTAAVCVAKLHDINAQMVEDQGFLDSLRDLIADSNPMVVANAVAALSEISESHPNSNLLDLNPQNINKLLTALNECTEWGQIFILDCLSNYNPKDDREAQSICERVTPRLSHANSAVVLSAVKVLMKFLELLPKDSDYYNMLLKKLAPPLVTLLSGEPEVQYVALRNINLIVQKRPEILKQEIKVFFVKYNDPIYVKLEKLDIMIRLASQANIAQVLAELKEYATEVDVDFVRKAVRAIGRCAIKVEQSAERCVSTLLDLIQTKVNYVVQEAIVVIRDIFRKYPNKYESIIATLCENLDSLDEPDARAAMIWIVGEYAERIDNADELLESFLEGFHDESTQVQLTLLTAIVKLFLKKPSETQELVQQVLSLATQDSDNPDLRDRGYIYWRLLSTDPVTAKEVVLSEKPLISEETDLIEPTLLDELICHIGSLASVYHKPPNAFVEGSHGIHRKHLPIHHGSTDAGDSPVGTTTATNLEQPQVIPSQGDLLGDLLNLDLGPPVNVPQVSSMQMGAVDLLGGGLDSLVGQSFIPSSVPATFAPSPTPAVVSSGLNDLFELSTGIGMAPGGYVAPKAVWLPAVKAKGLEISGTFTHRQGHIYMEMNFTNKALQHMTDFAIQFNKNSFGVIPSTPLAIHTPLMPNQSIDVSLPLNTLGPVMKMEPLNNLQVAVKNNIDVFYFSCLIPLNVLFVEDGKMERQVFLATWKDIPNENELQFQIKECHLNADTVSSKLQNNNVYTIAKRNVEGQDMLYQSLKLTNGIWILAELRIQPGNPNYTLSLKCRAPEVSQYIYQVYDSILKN
Integrin beta-1 (Homo sapiens) + Integrin alpha-4 (Homo sapiens), sequence (P05556 whole entry, looked up): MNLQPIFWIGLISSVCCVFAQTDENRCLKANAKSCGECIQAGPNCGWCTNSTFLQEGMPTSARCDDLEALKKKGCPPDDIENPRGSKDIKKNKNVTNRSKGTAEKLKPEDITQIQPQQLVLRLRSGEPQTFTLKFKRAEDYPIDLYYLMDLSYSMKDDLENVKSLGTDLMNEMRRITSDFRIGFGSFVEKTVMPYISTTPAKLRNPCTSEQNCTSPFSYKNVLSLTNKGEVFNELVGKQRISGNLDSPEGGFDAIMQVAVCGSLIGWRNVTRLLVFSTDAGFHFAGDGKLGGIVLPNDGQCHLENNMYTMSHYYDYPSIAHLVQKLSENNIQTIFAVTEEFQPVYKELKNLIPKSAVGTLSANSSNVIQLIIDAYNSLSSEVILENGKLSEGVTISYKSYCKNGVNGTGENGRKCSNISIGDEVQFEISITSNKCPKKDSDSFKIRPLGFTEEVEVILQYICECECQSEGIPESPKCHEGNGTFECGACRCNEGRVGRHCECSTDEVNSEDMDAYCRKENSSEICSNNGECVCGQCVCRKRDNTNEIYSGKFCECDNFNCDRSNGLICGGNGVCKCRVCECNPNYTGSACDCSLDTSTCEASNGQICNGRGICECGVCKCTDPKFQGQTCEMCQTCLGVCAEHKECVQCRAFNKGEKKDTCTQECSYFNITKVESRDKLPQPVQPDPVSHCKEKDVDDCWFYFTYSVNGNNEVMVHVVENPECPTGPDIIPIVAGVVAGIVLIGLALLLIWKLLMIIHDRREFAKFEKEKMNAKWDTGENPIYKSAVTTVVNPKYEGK
Integrin beta-1 (Homo sapiens) + Integrin alpha-4 (Homo sapiens), sequence (P13612 whole entry, looked up): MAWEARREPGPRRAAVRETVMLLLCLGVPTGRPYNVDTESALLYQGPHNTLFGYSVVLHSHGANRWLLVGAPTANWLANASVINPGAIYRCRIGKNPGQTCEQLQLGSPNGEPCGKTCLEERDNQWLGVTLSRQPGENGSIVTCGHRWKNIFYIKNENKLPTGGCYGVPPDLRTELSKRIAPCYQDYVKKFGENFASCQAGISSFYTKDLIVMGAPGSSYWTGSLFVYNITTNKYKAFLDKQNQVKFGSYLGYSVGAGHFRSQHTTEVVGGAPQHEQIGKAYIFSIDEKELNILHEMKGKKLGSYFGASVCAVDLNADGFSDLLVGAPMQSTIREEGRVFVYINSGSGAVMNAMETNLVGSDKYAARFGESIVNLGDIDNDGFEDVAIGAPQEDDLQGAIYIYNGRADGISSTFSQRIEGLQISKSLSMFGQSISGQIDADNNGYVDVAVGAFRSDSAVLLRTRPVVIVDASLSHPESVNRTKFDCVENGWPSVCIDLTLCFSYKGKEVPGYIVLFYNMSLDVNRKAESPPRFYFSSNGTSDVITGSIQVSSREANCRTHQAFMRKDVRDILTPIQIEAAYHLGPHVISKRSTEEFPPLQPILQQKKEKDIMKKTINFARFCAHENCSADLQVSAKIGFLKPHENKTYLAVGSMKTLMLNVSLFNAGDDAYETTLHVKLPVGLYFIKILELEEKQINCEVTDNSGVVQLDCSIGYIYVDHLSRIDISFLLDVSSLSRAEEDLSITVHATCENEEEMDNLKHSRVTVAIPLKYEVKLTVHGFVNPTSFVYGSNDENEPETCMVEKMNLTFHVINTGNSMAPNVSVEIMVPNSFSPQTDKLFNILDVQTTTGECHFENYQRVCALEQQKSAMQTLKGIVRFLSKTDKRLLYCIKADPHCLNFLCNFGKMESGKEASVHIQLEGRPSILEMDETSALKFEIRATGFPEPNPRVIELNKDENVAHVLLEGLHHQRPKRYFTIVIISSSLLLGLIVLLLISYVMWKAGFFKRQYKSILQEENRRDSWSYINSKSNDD

For the molecule `COc1ccc(NC(=O)C2OC3OC(C)(C)OC3C3OC(C)(C)OC23)cc1` (stereo not given), the percent of DMSO control GFP in [1] was 98.9% (inactive). Also, the GFP response vs DMSO in [2] is 98.6% (inactive); in assay [4] it was 106% (inactive). In addition, the percent response of DMSO control in assay [3] was 98.3% (inactive). Besides, the GFP response, % of DMSO in assay [5] was 119% (inactive). The same molecule yielded a double positive events in assay [6] of 63.5%. For the same molecule, the vesicle binding response in assay [6] is 203% (inactive). In addition, the inhibition in [7] is 13.4% (inactive); in [11], -12.6% (inactive); in assay [15], 5% (inactive). The superoxide response (% of plate) in [8] was 103% (inactive). The aptamer binding inhibition in assay [9] was 5% (inactive). Moreover, the response in assay [10] is -8.79% (inactive); in assay [12] it was 1.13% (inactive). In addition, the binding (% of control) in assay [13] is 106% (inactive). For the same molecule, in assay [14], the efflux inhibition (fraction of control) was -0.04 (inactive). Also, the differentiation response in [16] is 0.92% (inactive).
As to `O=C(NC1CC1)C1CCN(C2CCN(C(=O)Cc3ccc(F)cc3)CC2)CC1`, the percent of DMSO control GFP in assay [1] is 94.6% (inactive). Moreover, the GFP response vs DMSO was 136% (inactive) in assay [2] and 84.7% (inactive) in assay [4]. The percent response of DMSO control in assay [3] is 111% (inactive). Further, the GFP response, % of DMSO in assay [5] is 90.5% (inactive). Moreover, the double positive events in [6] turned out to be 38%. Moreover, in [6], the vesicle binding response was 48% (active). Besides, the inhibition was -3.24% (inactive) in assay [7], 44.4% (inactive) in [11] and 8% (inactive) in assay [15]. For the same molecule, the superoxide response (% of plate) in assay [8] was 106% (inactive). Moreover, the aptamer binding inhibition in assay [9] is -7% (inactive). The response is -2.98% (inactive) in assay [10] and -9.52% (inactive) in [12]. In [13], the binding (% of control) is 98.3% (inactive). Further, in [14], the efflux inhibition (fraction of control) is 0.27 (inactive). The differentiation response in [16] was 6.55% (inactive).
Regarding `COC(=O)C1=C(C)N(Cc2ccco2)C(=O)/C1=C\c1ccc([N+](=O)[O-])cc1`, the percent of DMSO control GFP in assay [1] was 102% (inactive). Besides, the GFP response vs DMSO in assay [2] was 103% (inactive); in [4], 95.3% (inactive). For the same molecule, in assay [3], the percent response of DMSO control is 97.8% (inactive). The GFP response, % of DMSO in [5] is 96.2% (inactive). For the same molecule, the double positive events in assay [6] was 66.2%. Besides, the vesicle binding response in assay [6] is 232% (inactive). Moreover, the inhibition in assay [7] is -274% (inactive); in [11], 43.9% (inactive); in assay [15] it was -55% (inactive). Moreover, the superoxide response (% of plate) in assay [8] was 112% (inactive). Besides, in assay [9], the aptamer binding inhibition was -4% (inactive). In addition, the response was 15.1% (inactive) in assay [10] and -6.06% (inactive) in assay [12]. Besides, the binding (% of control) in [13] was 205% (inactive). In assay [14], the efflux inhibition (fraction of control) is 0.18 (inactive). In addition, the differentiation response in assay [16] was 42.3% (inactive).
Turning to `CCc1cc2c(=O)c(-c3nc(C)cs3)c(CCCC(=O)O)oc2cc1O`, the percent of DMSO control GFP in assay [1] was 103% (inactive). The GFP response vs DMSO in assay [2] is 108% (inactive); in [4], 98% (inactive). For the same molecule, in assay [3], the percent response of DMSO control is 102% (inactive). Besides, the GFP response, % of DMSO in [5] was 100% (inactive). Further, the double positive events in assay [6] worked out at 54.4%. The vesicle binding response in assay [6] is 39.1% (active). Further, the figures for the inhibition in assay [7], in assay [11] and in assay [15] were 1.62% (inactive), -6.82% (inactive) and -3% (inactive), respectively. Also, the superoxide response (% of plate) in [8] is 105% (inactive). Besides, in assay [9], the aptamer binding inhibition is 2% (inactive). Also, the response in assay [10] is -4.49% (inactive); in [12], -0.76% (inactive). Also, the binding (% of control) in assay [13] was 114% (inactive). Besides, the efflux inhibition (fraction of control) in assay [14] was -0.2 (inactive). The differentiation response in [16] is 2.2% (inactive).
Consider `CC(C)c1ccc(OCc2ccc(C(=O)O)o2)cc1`, for which the percent of DMSO control GFP in assay [1] was 105% (inactive). The figures for the GFP response vs DMSO in assay [2] and in assay [4] were 102% (inactive) and 91.5% (inactive), respectively. Further, the percent response of DMSO control in assay [3] is 109% (inactive). Also, in assay [5], the GFP response, % of DMSO was 93.7% (inactive). The same molecule returned a double positive events in assay [6] of 87.7%. For the same molecule, in [6], the vesicle binding response is 313% (inactive). Also, the inhibition in assay [7] was 11% (inactive); in [11], 2.53% (inactive); in assay [15], 2% (inactive). Moreover, the superoxide response (% of plate) in assay [8] is 107% (inactive). The aptamer binding inhibition in [9] is 15% (inactive). The response was 5.55% (inactive) in assay [10] and 13.4% (inactive) in assay [12]. In assay [13], the binding (% of control) was 98.3% (inactive). For the same molecule, the efflux inhibition (fraction of control) in [14] was -0.16 (inactive). The differentiation response in assay [16] is -7.5% (inactive).
